From PubChem
FUS suppressor = FUS proteinopathy suppression in yeast; S. cerevisiae FUS-expressing, growth rescue, OD600, 24 h; Potency, µM (highest dose often 76.6 µM), usual class: activators; 390,000 compounds, 0.24% hits; AID 1347120;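 further: plate controls were DMSO vehicle for no effect and reference control for full effect; nearly all actives have a fitted effect of over 55% in size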
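Yeast FUS proteinopathy model; galactose-induced FUS (2%), starting OD 0.005. Cpds in dilution series, 24hr, 30C, 99% humidity. Abs 600 nm growth. Pos ctrl CP55940 (top 92uM final); neg ctrl DMSO.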
TDP43 rescue = inhibitors of TDP-43 toxicity in yeast | TDP-43 expressing yeast growth rescue, BacTiter-Glo, 24 h | Potency, µM (series often up to 46.1 µM), inactives show top-dose growth rescue (activation), most hits filed as activators | 410,000 compounds, 1.8% hits | AID 652104; further: % of control where 0% means no effect; nearly all actives have a fitted effect of over 50% in size
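Galactose-induced TDP-43 yeast, OD600=0.02, compound pinned; 24 hr, 30 deg C; BacTiter-Glo luminescence for growth. Inhibitors of TDP-43 toxicity read as activators.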
aSyn yeast inh = alpha-synuclein toxicity inhibition in yeast; Yeast expressing alpha-synuclein, growth rescue, BacTiter-Glo, 24 h; Potency, µM (doses to about 46.1 µM), for inactives: at the highest dose growth rescue (activation), usual class: activators; 370,000 compounds, 0.14% hits; AID 652106; further: % of control where 0% means no effect; nearly all actives have a fitted effect of over 65% in size
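Galactose-induced alpha-syn yeast (OD600=0.02, raffinose-pregrown) + pinned cpd, 24 hr, 30 deg C; growth by BacTiter-Glo luminescence. Growth restoration scores as activation.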
Abeta rescue = compounds reversing amyloid beta toxicity in yeast | AID 1347071 | Potency, µM (titrated, usually from 46.1 µM), hits mostly activators | 410,000 compounds, 0.063% hits | yeast expressing A-beta42, growth rescue, OD600, 48 h; response scale: 0% DMSO, 100% iron-clioquinol control; further: nearly all actives have a fitted effect of over 55% in size
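Yeast A-beta toxicity model in growth medium with pinned compounds, 48 h at 30 C; growth read as absorbance at 600 nm. Normalized to FeCl3/clioquinol equimolar mix (positive) and DMSO (negative).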
Mito fusion yeast = mitochondrial division inhibition or fusion activation. 320,000 compounds, 0.23% hits. S. cerevisiae fusion-defective mutant growth rescue, CellTiterGlo 48 h. Potency, µM (titrated, usually from 46.1 µM), for inactives: at the top dose growth rescue (activation), most hits filed as activators. AID 485298; further: % of control where 0% means no effect; nearly all actives have a fitted effect of over 45% in size
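Read-out: ATP-based luminescence (CellTiterGlo, 10 min ambient) reporting growth of fusion-defective ts yeast after 48 hours at 37C on glycerol/ethanol YPEG medium in the presence of compound.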
The depositor's hits bear a star; i = inactive; ? = inconclusive; nt = not tested or not shown; ! = repeats disagree; [ ] = another dose, or the depositor's remark. The list is not random: actives were taken first. Their share in the collection is about 2.2%. The call rests on the fitted dose curve; in most records, active means well fitted curve in the direction sought with a large enough effect; inconclusive means small, poorly fitted or top-dose-only effect, or another doubt; inactive means no such curve, though single readings can be large; an effect the other way counts as inactive or inconclusive. Potency means the concentration at half of the fitted maximal effect.

SMILES	FUS suppressor	TDP43 rescue	aSyn yeast inh	Abeta rescue	Mito fusion yeast
CS(=O)(=O)NC1c2cccc3cccc(c23)C1N1CCOCC1 (stereo not drawn)	i	-16%	-5%	i	-3%
Cc1ccc(SCc2nc(-c3ccncc3)no2)cc1	i	16µM*	6%	i	1%
COC1CCC2(C)C(=CCC3C4CC(O)CC4(C)CCC32)C1 (stereo not drawn)	nt	14µM*	16%	i	nt
Cc1cc(C)nc(NC(=O)Cc2ccc(Cl)cc2)c1	i	18µM*	-7%	i	0%
Cc1ccc(NC(=O)N2CC3CCCN3c3ccccc32)cc1C (stereo not drawn)	i	20µM*	nt	i	nt
Fc1ccccc1-n1cc(-c2ccccc2)[nH]c1=S	i	13µM*	3%	?	0%
Cc1ccc(CNC(=O)c2cccn2-c2nnc(N3CCCCC3)s2)cc1	i	-5%	nt	i	nt
COc1ccc(C2Nc3cccc4cccc(c34)N2)cc1	i	?	-8%	i	-4%
COC(=O)c1c(-c2ccc(Br)cc2)noc1N	i	20µM*	-3%	i	0%
O=C(COC(=O)c1n[nH]c(=O)c2ccccc12)Nc1cccc(S(=O)(=O)N2CCOCC2)c1	40µM*	-13%	-3%	i	nt
O=C(Nc1cccc(NC(=O)c2ccccc2Cl)c1)c1ccco1	i	18µM*	-11%	i	3%
CCn1c(C)c(C)c2cc(C(=O)Nc3cccc(Cl)c3)ccc21	i	-14%	11%	i	-8%
CC1(C)CC2CC(C)(CN2C(=O)COC(=O)c2ccc(O)cc2O)C1 (stereo not drawn)	i	19%	-11%	10µM*	nt
Cc1nc2cc(C(=O)N3CCN(C(=O)OCc4ccccc4)CC3)ccc2n1C1CCCC1	i	nt	nt	nt	nt
Cc1ccc2c(c1)N(C(=O)NCc1ccccc1)CCO2	i	18µM*	nt	i	nt
COc1cccc(CNC(=O)COCc2cc(-c3ccc4c(c3)OCO4)on2)c1	i	35µM*	nt	i	nt
Cc1cc(C)c(NC(=O)CCn2c(=O)c3cccn3c3cccnc32)c(C)c1	i	18%	nt	i	nt
Cn1nnnc1Sc1ncnc2scc(-c3ccc(Br)cc3)c12	i	nt	nt	i	nt
O=C(O)c1ccc(C2CCCCC2)cn1	i	13µM*	?	i	-8%
COc1ccc(-c2noc(C3CC(=O)N(c4ccc(C)c(F)c4)C3)n2)c(OC)c1 (stereo not drawn)	?	13µM*	nt	i	nt
CN(C)c1ccc(/C=C/c2ccnc3ccc(N)cc23)cc1	nt	nt	-30%	nt	nt
CCOc1cc(S(=O)(=O)N2CCCC2)c(C)cc1C	i	-7%	1%	i	5%
O=C(Nc1nnc(Cc2ccccc2)s1)c1ccco1	i	3%	-1%	i	4%
CC(Oc1ccccc1)C(=O)NNC(=O)c1ccccn1 (stereo not drawn)	nt	?	22%	?	6%
CCOC(=O)c1c(N)sc2c(O)c(Br)ccc12	i	11µM*	-21%	i	5%
SMILES	FUS suppressor	TDP43 rescue	aSyn yeast inh	Abeta rescue	Mito fusion yeast
Fc1cccc(Cc2c(-c3ccco3)nc3c(Cl)cc(C(F)(F)F)cn23)c1	i	13µM*	12%	i	nt
O=C(c1ccco1)N1CCN(C(=O)c2cc(-c3ccccc3)nc3ccccc23)CC1	i	-3%	-2%	i	1%
Cc1cc(F)ccc1NS(=O)(=O)c1c(C)nc2scc(C)n2c1=O	i	20µM*	-8%	i	-2%
COc1ccc(S(=O)(=O)Nc2cccc3cccnc23)c([N+](=O)[O-])c1	nt	nt	22µM*	nt	nt
O=C(Nc1ccccc1-c1ccccc1)c1ccc(Br)o1	i	22µM*	-12%	i	20%
C/C(=C\C(=S)Nc1ccccc1)Nc1cccc2ccccc12	nt	11µM*	0%	i	9%
CC1(C(=O)N2CCN(c3ccc([N+](=O)[O-])cc3)CC2)CC1(Cl)Cl (stereo not drawn)	i	11µM*	-3%	i	10%
COc1ccc(C2=CC3=C(Br)C(=O)C(C)(OC(=O)c4ccc(Cl)nc4)C(=O)C3=CO2)cc1 (stereo not drawn)	i	14µM*	-15%	i	13%
Oc1ccc(C2C[C@H]3CC[C@@H]2C3)cc1O (stereo partly drawn)	i	14µM*	3%	?	11%
Cc1nc([N+](=O)[O-])c(Br)n1CC(=O)c1ccccc1	i	16%	14%	i[9.22 µM]	-19%
CC(O)(c1ccccc1)c1nc(-c2cccc(F)c2)cs1 (stereo not drawn)	i	0%	19%	i	nt
CCCC[C@@H](CCCc1ccc(F)cc1)CCC(=O)N(c1ccccc1)c1ccccc1	i	nt	nt	nt	nt
O=C(Nc1nc(-c2ccco2)cs1)c1ccccc1	i	13µM*	-51%	i	9%
Cc1cccc(N2CCN(C(=O)C3(S(=O)(=O)c4ccc(Cl)cc4)CC3)CC2)c1C	?	35µM*	0%	i	-14%
Cc1ccc2nsnc2c1NS(=O)(=O)c1c(C)ccc2nsnc12	i	3%	13%	i	14%
Cc1c(Cl)ccc2sc(N3CCN(C(=O)c4ccco4)CC3)nc12	?	32µM*	nt	i	nt
Cc1c(Cl)ccc2sc(N3CCN(C(=O)CS(=O)(=O)c4ccccc4)CC3)nc12	?	18µM*	nt	13µM*	nt
